The structures appear in SMILES notation. Values without a mark were called inactive. Active and inactive are the calls of the source. Cut-off read from the data, not from the text of the source: active = log2 fold change growth below about -1.8; inactive = the rest.

The results in this text go back to PubChem BioAssay AID1259336 (Sattelle Laboratory, UCL Respiratory, Division of Medicine, …, 2017).

This test in a line: C. elegans growth inhibition, whole organism, log2 fold change (AID 1259336).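 Note: growth scored by imaging after five days at 20 °C.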 To be noted: anthelmintic screen, hits give low values.
Turning to `NC[C@@H](c1cccs1)S(=O)(=O)c1ccccc1`, the log2 fold change growth was 0.289.
In the case of `Nc1ncnc2n[nH]c(Cc3cccc4ccccc34)c12` it was 0.242; in that of `NC(N)=Nc1ccc(-c2ccc(-c3ccc(N=C(N)N)cc3Cl)o2)c(Cl)c1`, 0.171; in that of `NS(=O)(=O)c1cncc(-c2ccc3nccc(-c4cn[nH]c4)c3n2)c1`, -0.501.
The figure for `CC(C)(C)C(=O)N(CCCCCCN1C[C@H](O)[C@@H](O)[C@H](O)[C@H]1CO)C1CCCCCC1` is -0.767; for `O=C(NCc1ccoc1)N1CCN(Cc2ccc3c(c2)OCO3)CC1` it is 0.212; for `CCOc1ccc(-c2nc(NC(=O)CS(=O)(=O)c3ccccc3)sc2C)cc1` it is -1.31.
Take `COc1cccc(-c2cc3c(Nc4cccnc4)nccc3[nH]2)c1`: the log2 fold change growth was 0.319.
The figure for `c1cc(C2=NCCN2)cc(-c2cc(-c3ccc(C4=NCCN4)cc3)no2)c1` is 0.193; for `CCOC(=O)c1c(NC(=O)c2c(F)c(F)c(F)c(F)c2F)sc(C(N)=O)c1C` it is 0.119.
The figure for `O=C([C@H](Cc1c[nH]c2ccccc12)NS(=O)(=O)c1ccc(Cl)cc1)N1CCCCC1` is -0.129.
In the case of `c1ccc(Oc2ccc(-c3cncc(-c4ccc5[nH]ccc5c4)n3)cc2)cc1`, the log2 fold change growth was -1.03.
In the case of `CCOC(=O)NC(=O)c1ccsc1NC(=O)c1nc2ccccc2s1` it was -3.88; in that of `CC(C)(C)n1nc(-c2ccccc2)c2c(N)ncnc21`, -0.162.
In the case of `CC1=NN(c2nc3ccccc3s2)C(=O)[C@H]1Cc1cccc2ccccc12` it was -0.647.
The figure for `Cc1ccccc1C(=O)N1NC(=Nc2ccccc2)SC1(C)C` is -0.306; for `CC(C)c1ncc(-c2ccncc2)c(C2CCC(CNC(=O)c3cccnc3)CC2)n1` (stereo not drawn) it is -0.0296.
On to `Cc1cc(C)cc(COc2ccc3c(C)c(CCC(=O)O)c(=O)oc3c2C)c1`, for which the log2 fold change growth is -0.0961.
As to `COc1ccc(N(CCc2cccc(C)n2)C(C)=O)cc1`, the log2 fold change growth was 0.0749.
As for `Cc1cc(C)nc(-n2nc(C)cc2Nc2ccccc2)n1`, the log2 fold change growth is 0.0497.
With `COc1cccc(-c2nc3c(N4CCCC4)cccc3n2C[C@H]2CCCN2)n1`, the log2 fold change growth is 0.434.
In the case of `CCc1ccccc1-n1c(C)cn2c3c(=O)n([C@H](C(=O)OC)C(C)C)c(=O)n(C)c3nc12` it was 0.456; in that of `Cc1cc(OCC(=O)NCc2ccccc2)c2cc(Br)ccc2n1`, 0.232.
In the case of `Cc1ccc(Oc2ccc(NC(=O)CNc3ccccc3N3CCCC3=O)cc2)cc1`, the log2 fold change growth is 0.0475.
In the case of `CCOc1ccc(-c2nc(CNCCc3ccc(F)cc3)cs2)cc1` it was 0.153; in that of `O=C(Nc1ccc(C(F)(F)F)c(C(F)(F)F)c1)c1cc(Cl)ccc1O`, 0.513; in that of `Cc1ccccc1CN1CCC(O)(c2ccc(Cl)c(C(F)(F)F)c2)CC1`, 0.151.
In the case of `Cc1cnc(CCNC(=O)c2cc(-c3ccc(Cl)cc3)cs2)[nH]1` it was -0.147; in that of `COc1cc(NC(=O)Cc2nn(C)c(=O)c3ccccc23)ccc1Cl`, 0.419; in that of `CCNC(=O)[C@H](C)Nc1nc(-c2cccnc2)nc2sc(C)c(C)c12`, 0.136.
Regarding `O=C(NC1CC1)c1ccc(N2CCOc3ccc(Cl)cc32)s1`, the log2 fold change growth was -0.614.
For the molecule `CC(C)n1nc(-c2cc3c(Cl)cccc3[nH]2)c2c(N)ncnc21`, the log2 fold change growth is -2.56 (active).
For the molecule `O=C(N[C@H](Cc1ccccc1)C(=O)Nc1ccccc1N1CCOCC1)c1cccs1`, the log2 fold change growth was 0.306.
The figure for `O=C(C1CCCCC1)N1CC(=O)N2CCc3ccccc3[C@@H]2C1` is 0.303; for `CCc1ccc(S(=O)(=O)Nc2cc(CN3CCN(CCC(C)C)CC3)ccc2C)cc1` it is 0.554.
The figure for `Nc1ncnc2c1ncn2[C@@H]1O[C@H](COS(=O)(=O)NC(=O)c2ccccc2O)[C@@H](O)[C@H]1O` is 0.353; for `N#Cc1nc(-c2ccccc2)oc1S(=O)(=O)c1ccc(Cl)cc1` it is 0.277; for `COc1ccc(Oc2ccc([C@@H](C)N(C)c3ncc4c(N)nc(N)nc4n3)cc2)cc1` it is 0.282.
